From PubChem BioAssay
Calls of active or inactive are those of the source.

Test: ATP-based viability of Huh7 replicon cells – cell-based, CellTiter-Glo luminescence, basal, 48 h, cytotoxicity control for HCV replication inhibitor project, primary screen (AID 1143);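 also: Huh7 hepatoma cells carrying a hepatitis C replication reporter with no stimulus; test concentration not given here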
Settings: higher = more signal, called active from +8 up or from −8 down
For `CC(C)(C)N1C(=O)[C@H]2[C@H]3[C@H](O)[C@H](O)CC(=NOCc4ccccc4)[C@@H]3CC[C@H]2C1=O`, the z-score was -0.939 (inactive). In the case of `O=C1[C@H]2[C@H]3[C@H](O)[C@H](O)CC(=NOC[C@@H](O)COCc4ccco4)[C@H]3CC[C@H]2C(=O)N1c1cccc(Oc2ccccc2)c1`, the z-score was -0.6 (inactive). In the case of `CC(C)=CCCC(C)=CCON=C1C[C@@H](O)[C@@H](O)[C@@H]2[C@@H]3C(=O)N(C[C@@H]4CCCO4)C(=O)[C@@H]3CC[C@@H]12`, the z-score was -0.678 (inactive). For `Cc1ccc(S(=O)(=O)N[C@@H]2COC(=O)[C@H](C)COC(=O)CC=C[C@H]2C)cc1`, the z-score was 0.405 (inactive). With `CCc1cc2c(nc1CC)CCN(CCC(C)=NO[C@@H](C)c1cc(-c3c(C)cc(C)cc3C)no1)C2` the z-score was -2.21 (inactive). For `CC(=O)OC[C@H]1O[C@@H](ON=C(C)CCN2CCc3nc(-c4ccccc4)c(-c4ccccc4)cc3C2)[C@H](OC(C)=O)[C@@H](OC(C)=O)[C@@H]1OC(C)=O`, the z-score was -0.228 (inactive). With `Cc1ccc(S[C@]2(C(=O)NCC(F)(F)F)CC(=O)N(Cc3ccccc3Cl)[C@@H]2c2ccc(CO)cc2I)cc1` the z-score was -1.36 (inactive). For `CO[C@@H]1COC(=O)CC=C[C@@H](C)COC(=O)[C@H](COCc2ccccc2)NC(=O)CC=C[C@H]1C`, the z-score was 0.185 (inactive). For `O[C@@H](Cc1ccccc1)[C@H]1C2C=CCCC(c3ccccc3)=C2CN1Cc1cccc(Cl)c1` (some centres not stated), the z-score was -1.31 (inactive). In the case of `CC(=O)OC[C@H]1O[C@H](CCON=C[C@@H](C)[C@H](OCc2ccccc2)C(C)C)C=C[C@@H]1OC(C)=O`, the z-score was -0.305 (inactive). For `CC1(C)OCC(C(O)C2=CCCCC2=O)CO1` (configuration not stated), the z-score was 0.956 (inactive). With `CO[C@@H]1COC(=O)CC=C[C@@H](C)[C@@H]2C=C[C@H](O)[C@@H](COC(=O)[C@H](C)NC(=O)CC=C[C@H]1C)O2` the z-score was -2.59 (inactive). With `CCCCCN1CC=CC23O[C@@H]4C=CCOC(=O)[C@@H]4[C@H]2C(=O)N(CCCCCCO)[C@@H]3C1=O` (some centres not stated) the z-score was 0.0442 (inactive). With `COCCCNC(=O)[C@@]1(C)c2ccccc2C(=O)N(Cc2ccc(OC(F)(F)F)cc2)[C@H]1c1ccc(CO)cc1` the z-score was -1.27 (inactive). With `CC(C)[C@@H](OCc1ccccc1)[C@H](C)C=NO[C@H](C)c1cn([C@H](CO)Cc2ccccc2)nn1` the z-score was -1.28 (inactive). In the case of `c1ccc(C2NCCc3c2[nH]c2ccccc32)cc1` (configuration not stated), the z-score was -0.92 (inactive). For `O=C1NC(=O)C2C1C=CC(C(O)Cc1ccccc1)N2Nc1ccccn1` (configuration not stated), the z-score was -0.151 (inactive). With `CCOC(=O)[C@H](Cc1ccccc1)NC(=O)CCC1CC(OC(=O)NCCc2ccc(F)cc2)CC2(CCCC(COC(=O)NCC(c3ccccc3)c3ccccc3)O2)O1` (some centres not stated) the z-score was -0.792 (inactive). For `COCCOC(=O)N1C(=O)[C@@]2(c3cc(C#Cc4ccc(OC)cc4)ccc31)[C@H](C(=O)N1CCN(c3ncccn3)CC1)[C@H]1C(=O)O[C@H](c3ccccc3)[C@H](c3ccccc3)N1[C@@H]2c1ccc(OCCO)cc1`, the z-score was -0.151 (inactive). In the case of `CC(=O)OC[C@H]1O[C@@H](ON=C[C@@H](C)[C@H](OCc2ccccc2)C(C)C)[C@H](OC(C)=O)[C@@H](OC(C)=O)[C@@H]1OC(C)=O`, the z-score was 0.558 (inactive). With `COC(=O)CC=C[C@@H](C)[C@@H](C=NO[C@H](C)c1cn([C@@H]2COC[C@H]2O)nn1)OC` the z-score was 0.324 (inactive). With `CC(CCN1CCc2nc(-c3ccccc3)c(-c3ccccc3)cc2C1)=NOC(C)CN1CCCCc2nc(C)c(C)cc21` (configuration not stated) the z-score was 0.168 (inactive). In the case of `CC(=O)OC[C@H]1O[C@H](C#CCCCc2ccccc2)C=C[C@@H]1OC(C)=O`, the z-score was -2.33 (inactive). With `CCOc1ccc(N2C(=O)/C(=C/C=C/c3ccccc3OC)S(=O)(=O)C2c2cccc([N+](=O)[O-])c2)cc1` (configuration not stated) the z-score was -4.29 (inactive). With `COC(=O)[C@@H]1N=C(c2ccc(OCCCO)cc2)O[C@@H]1c1ccccc1N=[N+]=[N-]` the z-score was -2.72 (inactive). For `CCN1C(=O)[C@H]2[C@H]3[C@H](O)[C@H](O)CC(=NOC(C)CN4CCCCc5nc(C)c(C)cc54)[C@@H]3CC[C@H]2C1=O` (some centres not stated), the z-score was 0.06 (inactive). In the case of `CC(C)(C)OC(=O)CC[C@]1(C(N)=O)COC(c2ccc(OCCCO)cc2)=N1`, the z-score was 0.0853 (inactive).
